According to paper PMC11006913:
Substitutions are numbered along the chain they refer to.

Tests used:
Test in all cases: PBM; 200 nM protein, PBS
Conditions in all cases: dsDNA, one strand shown
SIX6 [1] = molecular target: T1, SIX6 (Homo sapiens, UniProt O95475 114-200, L167I)
T1 sequence: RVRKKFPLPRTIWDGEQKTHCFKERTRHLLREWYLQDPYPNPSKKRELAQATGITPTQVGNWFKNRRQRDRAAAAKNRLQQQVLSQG

SIX6 [2] = molecular target: T2, SIX6 (Homo sapiens, UniProt O95475 114-200, L143V)
T2 sequence: T1 sequence with L30V, I54L

SIX6 [3] = molecular target: T3, SIX6 (Homo sapiens, UniProt O95475 114-200, H141N)
T3 sequence: T1 sequence with H28N, I54L

SIX6 [4] = molecular target: T4, SIX6 (Homo sapiens, UniProt O95475 114-200, T165P)
T4 sequence: T1 sequence with T52P, I54L

SIX6 [5] = molecular target: T5, SIX6 (Homo sapiens, UniProt O95475 114-200, L167M)
T5 sequence: T1 sequence with I54M

SIX6 [6] = molecular target: T6, SIX6 (Homo sapiens, UniProt O95475 114-200, L143M)
T6 sequence: T1 sequence with L30M, I54L

SIX6 [7] = molecular target: T7, SIX6 (Homo sapiens, UniProt O95475 114-200, L143I)
T7 sequence: T1 sequence with L30I, I54L

SIX6 [8] = molecular target: T8, SIX6 (Homo sapiens, UniProt O95475 114-200, T165G)
T8 sequence: T1 sequence with T52G, I54L

SIX6 [9] = molecular target: T9, SIX6 (Homo sapiens, UniProt O95475 114-200, T139Q)
T9 sequence: T1 sequence with T26Q, I54L

SIX6 [10] = molecular target: T10, SIX6 (Homo sapiens, UniProt O95475 114-200, T165A)
T10 sequence: T1 sequence with T52A, I54L

SIX6 [11] = molecular target: T11, SIX6 (Homo sapiens, UniProt O95475 114-200, L167V)
T11 sequence: T1 sequence with I54V

SIX6 [12] = molecular target: T12, SIX6 (Homo sapiens, UniProt O95475 114-200)
T12 sequence: T1 sequence with I54L

SIX6 [13] = molecular target: T13, SIX6 (Homo sapiens, UniProt O95475 114-200, T165I)
T13 sequence: T1 sequence with T52I, I54L

Sequence	binding signal (SIX6 [1])	binding signal (SIX6 [2])	binding signal (SIX6 [3])	binding signal (SIX6 [4])	binding signal (SIX6 [5])	binding signal (SIX6 [6])	binding signal (SIX6 [7])	binding signal (SIX6 [8])	binding signal (SIX6 [9])	binding signal (SIX6 [10])	binding signal (SIX6 [11])	binding signal (SIX6 [12])	binding signal (SIX6 [13])
ATTATACC	10.8 upbm affinity estimate (log intensity, higher = more binding, comparable within an allelic series)	10.3 upbm affinity estimate (log intensity, higher = more binding, comparable within an allelic series)	10.7 upbm affinity estimate (log intensity, higher = more binding, comparable within an allelic series)	10.1 upbm affinity estimate (log intensity, higher = more binding, comparable within an allelic series)	10.5 upbm affinity estimate (log intensity, higher = more binding, comparable within an allelic series)	10.8 upbm affinity estimate (log intensity, higher = more binding, comparable within an allelic series)	10.3 upbm affinity estimate (log intensity, higher = more binding, comparable within an allelic series)	10.8 upbm affinity estimate (log intensity, higher = more binding, comparable within an allelic series)	10.8 upbm affinity estimate (log intensity, higher = more binding, comparable within an allelic series)	10.7 upbm affinity estimate (log intensity, higher = more binding, comparable within an allelic series)	10.5 upbm affinity estimate (log intensity, higher = more binding, comparable within an allelic series)	10.7 upbm affinity estimate (log intensity, higher = more binding, comparable within an allelic series)	10.6 upbm affinity estimate (log intensity, higher = more binding, comparable within an allelic series)
GGATATCA	11.4 upbm affinity estimate (log intensity, higher = more binding, comparable within an allelic series)	10.4 upbm affinity estimate (log intensity, higher = more binding, comparable within an allelic series)	11.4 upbm affinity estimate (log intensity, higher = more binding, comparable within an allelic series)	9.53 upbm affinity estimate (log intensity, higher = more binding, comparable within an allelic series)	10.9 upbm affinity estimate (log intensity, higher = more binding, comparable within an allelic series)	11.1 upbm affinity estimate (log intensity, higher = more binding, comparable within an allelic series)	10.4 upbm affinity estimate (log intensity, higher = more binding, comparable within an allelic series)	11.3 upbm affinity estimate (log intensity, higher = more binding, comparable within an allelic series)	11.2 upbm affinity estimate (log intensity, higher = more binding, comparable within an allelic series)	11.3 upbm affinity estimate (log intensity, higher = more binding, comparable within an allelic series)	11.2 upbm affinity estimate (log intensity, higher = more binding, comparable within an allelic series)	11.2 upbm affinity estimate (log intensity, higher = more binding, comparable within an allelic series)	11.2 upbm affinity estimate (log intensity, higher = more binding, comparable within an allelic series)
ATACACCA	10.4 upbm affinity estimate (log intensity, higher = more binding, comparable within an allelic series)	10.1 upbm affinity estimate (log intensity, higher = more binding, comparable within an allelic series)	10.6 upbm affinity estimate (log intensity, higher = more binding, comparable within an allelic series)	9.67 upbm affinity estimate (log intensity, higher = more binding, comparable within an allelic series)	10.2 upbm affinity estimate (log intensity, higher = more binding, comparable within an allelic series)	10.4 upbm affinity estimate (log intensity, higher = more binding, comparable within an allelic series)	10.2 upbm affinity estimate (log intensity, higher = more binding, comparable within an allelic series)	10.8 upbm affinity estimate (log intensity, higher = more binding, comparable within an allelic series)	10.8 upbm affinity estimate (log intensity, higher = more binding, comparable within an allelic series)	10.6 upbm affinity estimate (log intensity, higher = more binding, comparable within an allelic series)	10.2 upbm affinity estimate (log intensity, higher = more binding, comparable within an allelic series)	10.5 upbm affinity estimate (log intensity, higher = more binding, comparable within an allelic series)	10.5 upbm affinity estimate (log intensity, higher = more binding, comparable within an allelic series)
GATATCAC	11.4 upbm affinity estimate (log intensity, higher = more binding, comparable within an allelic series)	10.3 upbm affinity estimate (log intensity, higher = more binding, comparable within an allelic series)	11.4 upbm affinity estimate (log intensity, higher = more binding, comparable within an allelic series)	9.67 upbm affinity estimate (log intensity, higher = more binding, comparable within an allelic series)	10.7 upbm affinity estimate (log intensity, higher = more binding, comparable within an allelic series)	11.1 upbm affinity estimate (log intensity, higher = more binding, comparable within an allelic series)	10.3 upbm affinity estimate (log intensity, higher = more binding, comparable within an allelic series)	11.4 upbm affinity estimate (log intensity, higher = more binding, comparable within an allelic series)	11.2 upbm affinity estimate (log intensity, higher = more binding, comparable within an allelic series)	11.2 upbm affinity estimate (log intensity, higher = more binding, comparable within an allelic series)	11.1 upbm affinity estimate (log intensity, higher = more binding, comparable within an allelic series)	11.1 upbm affinity estimate (log intensity, higher = more binding, comparable within an allelic series)	11.1 upbm affinity estimate (log intensity, higher = more binding, comparable within an allelic series)
TATCATCA	10.9 upbm affinity estimate (log intensity, higher = more binding, comparable within an allelic series)	10.3 upbm affinity estimate (log intensity, higher = more binding, comparable within an allelic series)	10.8 upbm affinity estimate (log intensity, higher = more binding, comparable within an allelic series)	9.94 upbm affinity estimate (log intensity, higher = more binding, comparable within an allelic series)	10.5 upbm affinity estimate (log intensity, higher = more binding, comparable within an allelic series)	10.8 upbm affinity estimate (log intensity, higher = more binding, comparable within an allelic series)	10.2 upbm affinity estimate (log intensity, higher = more binding, comparable within an allelic series)	10.8 upbm affinity estimate (log intensity, higher = more binding, comparable within an allelic series)	10.9 upbm affinity estimate (log intensity, higher = more binding, comparable within an allelic series)	10.8 upbm affinity estimate (log intensity, higher = more binding, comparable within an allelic series)	10.6 upbm affinity estimate (log intensity, higher = more binding, comparable within an allelic series)	10.7 upbm affinity estimate (log intensity, higher = more binding, comparable within an allelic series)	10.7 upbm affinity estimate (log intensity, higher = more binding, comparable within an allelic series)
GTATCAAC	11.2 upbm affinity estimate (log intensity, higher = more binding, comparable within an allelic series)	10.3 upbm affinity estimate (log intensity, higher = more binding, comparable within an allelic series)	11.3 upbm affinity estimate (log intensity, higher = more binding, comparable within an allelic series)	9.76 upbm affinity estimate (log intensity, higher = more binding, comparable within an allelic series)	10.6 upbm affinity estimate (log intensity, higher = more binding, comparable within an allelic series)	11 upbm affinity estimate (log intensity, higher = more binding, comparable within an allelic series)	10.4 upbm affinity estimate (log intensity, higher = more binding, comparable within an allelic series)	11.4 upbm affinity estimate (log intensity, higher = more binding, comparable within an allelic series)	11.3 upbm affinity estimate (log intensity, higher = more binding, comparable within an allelic series)	11.3 upbm affinity estimate (log intensity, higher = more binding, comparable within an allelic series)	11 upbm affinity estimate (log intensity, higher = more binding, comparable within an allelic series)	11.1 upbm affinity estimate (log intensity, higher = more binding, comparable within an allelic series)	11.1 upbm affinity estimate (log intensity, higher = more binding, comparable within an allelic series)
CCCCGCAG	9.03 upbm affinity estimate (log intensity, higher = more binding, comparable within an allelic series)	8.85 upbm affinity estimate (log intensity, higher = more binding, comparable within an allelic series)	9.03 upbm affinity estimate (log intensity, higher = more binding, comparable within an allelic series)	8.95 upbm affinity estimate (log intensity, higher = more binding, comparable within an allelic series)	9 upbm affinity estimate (log intensity, higher = more binding, comparable within an allelic series)	8.92 upbm affinity estimate (log intensity, higher = more binding, comparable within an allelic series)	8.95 upbm affinity estimate (log intensity, higher = more binding, comparable within an allelic series)	9.04 upbm affinity estimate (log intensity, higher = more binding, comparable within an allelic series)	8.99 upbm affinity estimate (log intensity, higher = more binding, comparable within an allelic series)	8.96 upbm affinity estimate (log intensity, higher = more binding, comparable within an allelic series)	8.93 upbm affinity estimate (log intensity, higher = more binding, comparable within an allelic series)	8.96 upbm affinity estimate (log intensity, higher = more binding, comparable within an allelic series)	8.97 upbm affinity estimate (log intensity, higher = more binding, comparable within an allelic series)
AAGTATCA	11.3 upbm affinity estimate (log intensity, higher = more binding, comparable within an allelic series)	10.3 upbm affinity estimate (log intensity, higher = more binding, comparable within an allelic series)	11.2 upbm affinity estimate (log intensity, higher = more binding, comparable within an allelic series)	9.85 upbm affinity estimate (log intensity, higher = more binding, comparable within an allelic series)	10.6 upbm affinity estimate (log intensity, higher = more binding, comparable within an allelic series)	11 upbm affinity estimate (log intensity, higher = more binding, comparable within an allelic series)	10.3 upbm affinity estimate (log intensity, higher = more binding, comparable within an allelic series)	11.2 upbm affinity estimate (log intensity, higher = more binding, comparable within an allelic series)	11.1 upbm affinity estimate (log intensity, higher = more binding, comparable within an allelic series)	11.2 upbm affinity estimate (log intensity, higher = more binding, comparable within an allelic series)	11 upbm affinity estimate (log intensity, higher = more binding, comparable within an allelic series)	10.9 upbm affinity estimate (log intensity, higher = more binding, comparable within an allelic series)	11 upbm affinity estimate (log intensity, higher = more binding, comparable within an allelic series)
GATACATA	11.1 upbm affinity estimate (log intensity, higher = more binding, comparable within an allelic series)	10.4 upbm affinity estimate (log intensity, higher = more binding, comparable within an allelic series)	11 upbm affinity estimate (log intensity, higher = more binding, comparable within an allelic series)	10 upbm affinity estimate (log intensity, higher = more binding, comparable within an allelic series)	10.7 upbm affinity estimate (log intensity, higher = more binding, comparable within an allelic series)	10.9 upbm affinity estimate (log intensity, higher = more binding, comparable within an allelic series)	10.4 upbm affinity estimate (log intensity, higher = more binding, comparable within an allelic series)	11 upbm affinity estimate (log intensity, higher = more binding, comparable within an allelic series)	11.1 upbm affinity estimate (log intensity, higher = more binding, comparable within an allelic series)	11 upbm affinity estimate (log intensity, higher = more binding, comparable within an allelic series)	10.8 upbm affinity estimate (log intensity, higher = more binding, comparable within an allelic series)	10.9 upbm affinity estimate (log intensity, higher = more binding, comparable within an allelic series)	10.8 upbm affinity estimate (log intensity, higher = more binding, comparable within an allelic series)
